Our source for the Potency, outcome and activation values is PubChem BioAssay (NCATS).

The target in assay [1] is Cytochrome P450 3A4 (Homo sapiens) (UniProt P08684). The experiment in a line: qHTS Assay for Inhibitors and Substrates of Cytochrome P450 3A4 (AID 884). Also: nearly all actives have a fitted effect of over 50% in size. Also: potency is read from the fitted curve at half-maximal effect. The procedure, abridged: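 20 nM human CYP3A4 with 25 uM Luciferin-PPXE (at KM) in 200 mM KPO4, preincubated 10 min with compound; NADPH regeneration started a 60 min RT reaction. Luciferin detected by luminescence, normalized to 57 uM ketoconazole as full inhibition.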

The target is the same in assay [2]. Nature of the assay: qHTS Assay for Activators of Cytochrome P450 3A4 (AID 885). Also: nearly all actives have a fitted effect of over 65% in size. The procedure, abridged: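 20nM CYP3A4 + 25uM Luciferin-PPXE (=KM), 200mM KPO4; cpd 10 min RT; NADPH regen, 60 min RT; stop w/ detection buffer, 20 min; luminescence. Normalized to 57 uM ketoconazole.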
For orientation: qHTS replaces the single test concentration by a dilution series.

Assay [3] in a line: qHTS Assay for Identification of Small Molecule Agonists for Thrombopoietin (TPO) Signaling Pathway (AID 917). Also: potency is read from the fitted curve at half-maximal effect. The procedure, abridged: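 Murine Ba/F3 cells expressing human TPO receptor and GPIIb-promoter luciferase, IL-3-starved overnight, given compound plus TPO at 26 pM (EC50). After 24 h at 37 C, 5% CO2, luminescence read.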
The target in assay [4] is Cytochrome P450 2C9 (Homo sapiens) (UniProt P11712). Nature of the assay: qHTS Assay for Inhibitors and Substrates of Cytochrome P450 2C9 (AID 883). Also: nearly all actives have a fitted effect of over 60% in size. Also: potency is read from the fitted curve at half-maximal effect. The procedure, abridged: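 Luminescent read-out of deoxyluciferin hydroxylation, normalized to 57uM sulphaphenazole (AC100). Reaction: 10nM enzyme, 100uM Luciferin-H (equal to KM), 25mM KPO4, 10 min compound preincubation, then 60 min with NADPH regeneration, both at 37C.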

Assay [5] addresses Cytochrome P450 2D6 (Homo sapiens) (UniProt P10635). The experiment in a line: qHTS Assay for Inhibitors and Substrates of Cytochrome P450 2D6 (AID 891). Also: nearly all actives have a fitted effect of over 60% in size. Also: potency is read from the fitted curve at half-maximal effect. The procedure, abridged:
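Human CYP2D6 (5 nM) with 30 uM Luciferin-ME EGE (at Km) in 100 mM KPO4, compound preincubated 10 min, then NADPH regeneration system for 60 min at room temperature. Luciferin read by luminescence; normalized to 1.43 uM quinidine.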

A short description of assay [6]: Confirmation and Secondary Assay for Modulators of Hemoglobin Beta Chain Splicing at IVS2 654 locus (AID 910).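 Also: HeLa cells stably carrying EGFP split by mutant beta-globin IVS2-654 intron; per-well total GFP intensity by laser scanning cytometry after 2-day treatment.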 The procedure, abridged: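 Readout: per-well total peak green fluorescence (488 nm ex, 500–520 nm em) from objects 5–250 µm, reflecting correct splicing of an EGFP-654 reporter. Compounds were applied for 2 days at 37 °C to overnight-plated HeLa EGFP-654 cells; controls were DMSO and 500 nM IVS2-654 PNA.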

The target of assay [7] is Cytochrome P450 2C19 (Homo sapiens) (UniProt P33261). The experiment in a line: qHTS Assay for Inhibitors and Substrates of Cytochrome P450 2C19 (AID 899). Also: nearly all actives have a fitted effect of over 60% in size. Also: potency is read from the fitted curve at half-maximal effect. The procedure, abridged:
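Luminescence readout of luciferin formed from 10uM Luciferin-H EGE (KM level) by 5 nM CYP2C19 in 50mM KPO4. 60 min NADPH-driven reaction at 37C after 10 min compound preincubation; data scaled to 57uM ketoconazole inhibition.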

The nature of assay [8]: qHTS Assay for Identification of Small Molecule Antagonists for NFkB Signaling Pathway (AID 895; active = well fitted inhibition curve with a large enough effect in the signal ratio, with a control signal flat, not every such curve was filed as active; the % refers to the signal ratio; also: potency is read from the fitted curve at half-maximal effect). The procedure, abridged: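 Beta-lactamase reporter read-out (460 and 530 nm emission ratio, 405 nm excitation, 2 hrs substrate loading RT) after 5 hr stimulation with 10 pM TNF alpha in compound-treated NFkB-bla ME-180 cells in low-serum medium.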
Assay [9] is described as follows: qHTS Assay for Identification of Small Molecule Antagonists for Thrombopoietin (TPO) Signaling Pathway (AID 918). Also: potency is read from the fitted curve at half-maximal effect; nearly all actives have a fitted effect of over 60% in size. The settings on record: TPO-dependent cell signaling reporter, antagonist mode. The procedure, abridged: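 First, Ba/F3 reporter cells expressing human TPO receptor were held overnight without IL-3. Next, compound and 26 pM TPO were added. After 24 hrs incubation at 37 C, luciferase luminescence under the Glycoprotein IIb promoter was recorded.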

The nature of assay [10]: qHTS Assay for Identification of Small Molecule Agonists for Hypoxia Response Element Signaling Pathway (AID 914; active = well fitted activation curve with a large enough effect in the signal ratio, with a control signal flat, not every such curve was filed as active; the % refers to the signal ratio). To be noted: ME-180 (cervical carcinoma) HRE-bla reporter, beta-lactamase ratio, CoCl2, 17 h; hits give high values. The procedure, abridged: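 Cells were plated overnight, pin-dosed with compound in a titration series, co-stimulated with EC50 CoCl2 and incubated 17 hours at 37 degrees Celsius. CCF4 substrate was then loaded, and AC50 values came from the 460nm/530nm ratio.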

The structures appear in SMILES notation. Several values for one entry are separate records, joined by “and”; a condition that tells them apart may be missing. Equal values may be shown once. Values without a mark were called inactive. Inconclusive results are not listed. A call without a number means that no potency is given here. Activity calls are given as the source filed them. Unless noted, calls follow the shape of the dose curve; as a rule, active = well fitted curve in the direction sought with a large enough effect; inconclusive = small, poorly fitted or top-dose-only effect, or another doubt; inactive = no such curve, though single readings can be large; an effect the other way counts as inactive or inconclusive.

Cytochrome P450 2C19 (Homo sapiens), sequence (P33261 whole entry, looked up): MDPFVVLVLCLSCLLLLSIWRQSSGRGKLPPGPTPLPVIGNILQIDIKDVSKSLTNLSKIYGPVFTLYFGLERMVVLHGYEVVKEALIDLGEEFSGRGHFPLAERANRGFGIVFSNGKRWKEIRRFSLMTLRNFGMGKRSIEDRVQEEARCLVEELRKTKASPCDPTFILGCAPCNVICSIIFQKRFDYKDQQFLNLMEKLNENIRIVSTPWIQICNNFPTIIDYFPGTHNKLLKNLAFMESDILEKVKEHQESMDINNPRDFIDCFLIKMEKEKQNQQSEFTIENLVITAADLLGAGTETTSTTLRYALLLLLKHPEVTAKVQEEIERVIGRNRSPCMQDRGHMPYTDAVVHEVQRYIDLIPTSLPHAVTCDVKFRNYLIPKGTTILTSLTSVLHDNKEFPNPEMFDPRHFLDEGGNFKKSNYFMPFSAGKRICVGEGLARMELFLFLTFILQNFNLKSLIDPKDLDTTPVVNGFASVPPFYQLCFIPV
Cytochrome P450 3A4 (Homo sapiens), sequence (P08684 whole entry, looked up): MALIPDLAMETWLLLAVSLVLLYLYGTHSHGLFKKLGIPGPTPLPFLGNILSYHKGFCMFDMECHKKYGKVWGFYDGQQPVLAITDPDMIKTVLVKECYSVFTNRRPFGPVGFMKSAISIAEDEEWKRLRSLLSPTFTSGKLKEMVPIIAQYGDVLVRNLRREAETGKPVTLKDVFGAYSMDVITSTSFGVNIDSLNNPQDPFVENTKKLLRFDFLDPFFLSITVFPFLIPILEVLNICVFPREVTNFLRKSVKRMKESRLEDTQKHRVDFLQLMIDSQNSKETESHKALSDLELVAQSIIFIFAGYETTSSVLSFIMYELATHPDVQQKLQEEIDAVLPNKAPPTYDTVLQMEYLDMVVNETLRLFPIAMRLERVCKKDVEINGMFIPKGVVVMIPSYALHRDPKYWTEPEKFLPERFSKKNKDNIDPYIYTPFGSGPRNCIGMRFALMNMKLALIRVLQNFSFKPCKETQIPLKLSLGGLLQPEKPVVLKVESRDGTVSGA
Cytochrome P450 2D6 (Homo sapiens), sequence (P10635 whole entry, looked up): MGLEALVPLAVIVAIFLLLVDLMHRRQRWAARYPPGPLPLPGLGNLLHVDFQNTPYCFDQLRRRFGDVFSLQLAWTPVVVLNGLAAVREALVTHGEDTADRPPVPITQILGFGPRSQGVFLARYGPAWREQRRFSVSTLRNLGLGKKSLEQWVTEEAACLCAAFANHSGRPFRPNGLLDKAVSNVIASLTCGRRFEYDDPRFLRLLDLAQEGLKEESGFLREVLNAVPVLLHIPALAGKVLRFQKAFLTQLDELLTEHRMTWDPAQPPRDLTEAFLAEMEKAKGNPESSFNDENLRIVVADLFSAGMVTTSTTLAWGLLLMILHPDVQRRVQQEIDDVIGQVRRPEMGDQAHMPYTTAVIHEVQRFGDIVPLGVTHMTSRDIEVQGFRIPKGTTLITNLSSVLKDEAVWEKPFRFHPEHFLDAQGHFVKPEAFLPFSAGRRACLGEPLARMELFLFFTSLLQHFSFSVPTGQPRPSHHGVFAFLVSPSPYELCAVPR
Cytochrome P450 2C9 (Homo sapiens), sequence (P11712 whole entry, looked up): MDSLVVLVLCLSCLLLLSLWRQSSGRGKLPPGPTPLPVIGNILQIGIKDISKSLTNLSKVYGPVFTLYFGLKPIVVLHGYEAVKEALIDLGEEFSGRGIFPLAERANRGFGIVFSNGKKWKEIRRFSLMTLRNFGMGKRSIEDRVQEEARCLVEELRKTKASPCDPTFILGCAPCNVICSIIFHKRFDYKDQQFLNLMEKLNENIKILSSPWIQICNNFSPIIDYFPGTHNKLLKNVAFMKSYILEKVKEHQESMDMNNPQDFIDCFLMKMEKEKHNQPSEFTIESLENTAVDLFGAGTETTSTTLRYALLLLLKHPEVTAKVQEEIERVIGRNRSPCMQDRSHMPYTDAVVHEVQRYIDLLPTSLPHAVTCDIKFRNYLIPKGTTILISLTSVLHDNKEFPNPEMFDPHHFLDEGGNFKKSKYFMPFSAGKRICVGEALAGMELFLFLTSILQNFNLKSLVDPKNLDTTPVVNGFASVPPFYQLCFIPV

For `CCCn1c(=O)c2[nH]c(-c3ccc(OCC(=O)NCCN)cc3)nc2n(CCC)c1=O`, the Potency in assay [1] was 2.51 µM (active). The Potency entry in assay [2] and in [3] was “inactive” each time.

In the case of `COc1ccccc1N1CCN(CCN(C(=O)c2ccc(I)cc2)c2ccccn2)CC1`, the Potency entry in [4] was “inactive”. Further, the Potency in assay [5] was 3.98 µM (active).

On to `O=C(Nc1ccncc1)c1cc([N+](=O)[O-])ccc1Cl`, for which the Potency in [1] is 1.26 µM (active). Moreover, the Potency result in assay [2] is “inactive”.

Take `Cc1ccc(C(=O)c2ccc(CC(=O)O)n2C)cc1`: in assay [1], the Potency entry is “inactive”. Also, in assay [6], the compound was called inactive.

For `N=C(N)N`, the Potency result in assay [1] is “inactive”. In addition, the result in [6] was inactive.

On to `CCCSc1ccc2nc(NC(=O)OC)[nH]c2c1`, for which the compound was classed as inactive in assay [4], in assay [5], in assay [7] and in [6].

For the compound `NC(N)=NC(=O)c1nc(Cl)c(N2CCCCCC2)nc1N`, the Potency entry in [1] and in assay [8] was “inactive” each time. Moreover, in assay [7], the Potency is 5.01 µM (active). For the same compound, the compound was called inactive in [6].

As to `Nc1cc(-c2ccncc2)c[nH]c1=O`, in assay [2], the Potency entry is “inactive”. For the same compound, in [7], the Potency is 5.01 µM (active). Besides, the call in assay [6] was inactive.

Take `COc1cccc(OC)c1OCCNCC1COc2ccccc2O1` (stereo unspecified): the Potency in assay [1] is 3.16 µM (active). Besides, the Potency result in assay [2] was “inactive”. Further, the compound was called inactive in [6].

In the case of `N#C/C(=C\c1ccc(O)c(O)c1)C(=O)NCCCc1ccccc1`, in assay [1], the Potency was 2.51 µM (active). Moreover, the Potency result in [2] was “inactive”.

With `Oc1c(Br)cc(Br)c2cccnc12`, in assay [1], the Potency entry was “inactive”. Also, the compound was called inactive in [6].

With `O=c1[nH]c2cc([N+](=O)[O-])c([N+](=O)[O-])cc2[nH]c1=O`, the Potency entry in assay [4], in [2], in [5], in assay [7] and in [3] was “inactive” in each case.

On to `Ic1ccc(N2CCN(Cc3c[nH]c4ncccc34)CC2)cc1`, for which the Potency entry in assay [2] was “inactive”.

In the case of `CN(C)c1nc2c(Br)c(Br)c(Br)c(Br)c2[nH]1`, the Potency was 20 µM (active) in assay [1], 0.501 µM (active) in assay [8] and 1.26 µM (active) in assay [3]. For the same compound, in [2], the Potency entry was “inactive”.

Regarding `N#C/C(=C\c1ccc(O)c(O)c1)C(=O)c1ccc(O)c(O)c1`, the Potency entry in assay [2] and in assay [8] was “inactive” each time.

On to `CC(C(=O)O)c1ccc(C(=O)c2cccs2)cc1` (stereo unspecified), for which the Potency result in [1] is “inactive”. For the same compound, the outcome in assay [6] was inactive.

With `Cc1c(Nc2ncccc2C(=O)O)cccc1C(F)(F)F`, in assay [1], the Potency result was “inactive”. The compound was classed as inactive in assay [6].

Regarding `N#C/C(=C\c1c[nH]c2ccccc12)C(=O)c1ccc(O)c(O)c1`, the Potency in assay [1] is 7.94 µM (active). The Potency entry in assay [2] is “inactive”.

As to `Nc1nc(Cl)nc2c1ncn2[C@@H]1O[C@H](CO)[C@@H](O)[C@H]1O`, in assay [1], the Potency result was “inactive”. Moreover, the call in [6] was inactive.

For the compound `CN=c1nc(-c2ccccc2)n(-c2ccccc2)s1`, the results for the Potency in assay [4], in assay [7] and in assay [9] were 2 µM (active), 3.16 µM (active) and 2.51 µM (active), respectively. Moreover, the Potency result in assay [2] and in [8] was “inactive” throughout.

For the compound `Oc1cc2c(cc1O)CN(C(=S)NCCc1ccc(Cl)cc1)CCC2`, the Potency in assay [1] was 3.16 µM (active); in [7] it was 5.01 µM (active) and 316 nM (active). Also, the Potency entry in assay [2] is “inactive”.

Take `CCC1C(=O)OCC1Cc1cncn1C` (stereo unspecified): the Potency in [7] was 7.94 µM (active).

For the compound `CN(C)C(N)=NCCC[C@H](N)C(=O)O`, the Potency result in assay [7] is “inactive”.

With `C[N+]1(C)CCC(OC(=O)C(c2ccccc2)c2ccccc2)CC1`, the activation in assay [10] was 0.751%.

Take `O=C(Nc1cccc(C(=O)Nc2ccc(S(=O)(=O)O)c3cc(S(=O)(=O)O)cc(S(=O)(=O)O)c23)c1)Nc1cccc(C(=O)Nc2ccc(S(=O)(=O)O)c3cc(S(=O)(=O)O)cc(S(=O)(=O)O)c23)c1`: the activation in assay [10] was -24.7%.
